This is a sample that favours compounds with a hit; in the whole collection about 21% have one here.
Shiga toxin inh = blocks Shiga toxin action in Vero cells. inhibition, % at 38.7 µM. Vero cells, Shiga toxin protein synthesis inhibition reporter. 290,000 tested, 9.2% active. AID 2315; in the data active = inhibition mostly above about 28%, no sharp cut-off; inactive = mostly below about 43%; note: 0% is about no effect
Pf growth 48h = P. falciparum growth inhibition at 48 hours (one generation) | P. falciparum luciferase growth in erythrocytes, 48 h | Potency, µM (series often up to 28.7 µM), for the others: at the highest dose activity change, negative = inhibition, usual class: inhibitors | 310,000 tested, 5.9% active; note: potency is the fitted concentration of half-maximal effect; % is set by controls: 0 for no effect and ±100 for the full control effect
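Luciferase-expressing P. falciparum in infected erythrocytes (2% hematocrit, 0.1% parasitemia final) in RPMI 1640/0.5% Albumax were exposed to compound for 48 hours at 37 C, 5% CO2; growth read as luminescence.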
CHX counter = affects cycloheximide protein synthesis inhibition readout, counter-screen; cell reporter, cycloheximide protein synthesis inhibition counterscreen; max response, %; 300,000 tested, 12% active; AID 2314; in the data active = max response mostly above about 13%, no sharp cut-off; inactive = mostly below about 14%; note: read at 38.3 µM for the half of the compounds with a filed dose; 0% is about no effect
Pf growth 96h = P. falciparum growth inhibition at 96 hour, primary screen for plastid delayed-death inhibitors; 320,000 tested, 6.9% active; P. falciparum luciferase reporter growth, 96 h; Potency, µM (top dose mostly 28.7 µM), for the others: top-dose activity change, negative = inhibition, hits mostly inhibitors; note: potency is the fitted concentration of half-maximal effect; % is set by controls: 0 for no effect and ±100 for the full control effect
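Delayed-death screen, second-generation endpoint: infected erythrocytes, 2% hematocrit, 0.05% parasitemia final; 96 hours at 37 C, 5% CO2; luciferase detection reagent; luminescence decrease equals reduced growth.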
Numbers without * were called inactive; ? = inconclusive; / = no result shown. Unless noted, calls come from the whole dose curve; as a rule, active = well fitted inhibition curve with a large enough effect; inconclusive = small, poorly fitted or top-dose-only effect, or another doubt; inactive = no such curve, though single readings can be large or run the other way.

SMILES	Shiga toxin inh	Pf growth 48h	CHX counter	Pf growth 96h
COc1cc(NC(=O)CSc2nc3cc(C)ccc3cc2C)c(C(=O)O)cc1OC	-3	14%	-5	9.3µM*
CCN(CC(=O)NCc1cccs1)C(=O)CCc1c[nH]c2ccccc12	4	-4%	6	?
C=CCn1c(=NC(=O)c2ccco2)sc2cc(C(=O)OCC)ccc21	-5	15%	3	6.6µM*
O=[N+]([O-])c1cccnc1Oc1ccc(F)cc1F	1	?	1	?
O=C(N/C=C/n1cnc2cc(C(F)(F)F)ccc21)c1ccccc1	-10	?	10	3%
CSCC[C@H](NC(=O)CNC(=O)CNC(=O)[C@H](CO)NC(=O)[C@H](CCCNC(=N)N)NC(=O)[C@H](CO)NC(=O)[C@H](CC(C)C)NC(=O)[C@H](CC(C)C)NC(=O)CNC(=O)[C@H](C)NC(=O)[C@H](CC(C)C)NC(=O)[C@H](CCCNC(=N)N)NC(=O)[C@H](Cc1cnc[nH]1)NC(=O)[C@@H](NC(=O)[C@@H](N)C(C)C)[C@@H](C)O)C(=O)N[C@H](C(=O)N[C@@H](CCCCN)C(=O)N[C@@H](CO)C(=O)N[C@@H](CC(N)=O)C(=O)N[C@@H](Cc1ccccc1)C(=O)N[C@H](C(=O)N1CCC[C@H]1C(=O)N[C@H](C(=O)N[C@@H](CC(N)=O)C(=O)N[C@H](C(=O)NCC(=O)N[C@@H](CO)C(=O)N[C@@H](CCCCN)C(=O)N[C@@H](C)C(=O)N[C@@H](Cc1ccccc1)C(N)=O)C(C)C)[C@@H](C)O)C(C)C)C(C)C	8	/	-4	/
O=C(NCc1cccnc1)/C(=C/c1ccco1)NC(=O)c1ccccc1	14	28%	-1	12µM*
O=C(O)c1ccccc1Oc1ccc(Oc2ccccc2)cc1	25	0%	7.5*	?
Cc1cc(C)n(Cc2ccc(C(=O)N/N=C/c3ccc(-c4ccc([N+](=O)[O-])cc4)o3)o2)n1	-5	-10%	-1	5.2µM*
C/C(=N\Nc1nc2ccc(Cl)cc2o1)c1ccccc1	74*	2%	27*	-21%
CCOC(=O)Cc1csc(NC(=O)CSc2nccn2C)n1	-15	-1%	5	3%
O=C(C(Sc1ccccc1)c1ccccc1)N1CCN(c2ccccc2)CC1 (stereo not drawn)	-12	?	-1	?
COc1ccc(C(=O)COC(=O)[C@H](C)Nc2ccc(C(F)(F)F)cc2[N+](=O)[O-])cc1	0	6%	0	/
COc1ccc(Cl)cc1NC(=O)CC1S/C(=N/N=C2CCCCCC2)NC1=O (stereo not drawn)	7	?	7	13µM*
Cc1nc2sc(C(=O)OC(C)C)c(N)c2c(C)c1C	41*	116%	19*	-9%
C#CCOCCOCCOCCNc1nc(N2CCN(C(=O)CCCCCCCCCCNC(=O)[C@H]([C@@H](C)CC)n3cc(CCCCN=C(N)N)nn3)CC2)nc(N2CCN(C(=O)CCCCCCCCCCNC(=O)[C@H]([C@@H](C)CC)n3cc(CCCCN=C(N)N)nn3)CC2)n1	/	3.7µM*	/	4.1µM*
Cc1ccc(S(=O)(=O)N2CCN(Cc3cc(C(C)C)ccc3O)CC2)cc1	-8	10µM*	-2	10µM*
O=C(NC1(C(F)(F)F)Oc2ccccc2O1)N1CCC2(CC1)OCCO2	12	-15%	-2	?
Cc1ccc(NC(=O)CN2CCCC2c2cccs2)cc1S(=O)(=O)N1CCCCC1 (stereo not drawn)	/	9.3µM*	/	?
CCOc1ccc(CNC(=O)CCC(=O)n2ncc3ccc(Cl)cc32)cc1	2	-2%	-3	?
Cc1nnc(NC(=O)c2cccc(NC(=O)C(C)C)c2)s1	49	?	10	/
Cc1ccc(C2(C)CC(C)(C)N(C(=O)CSc3nnc(C)s3)c3ccccc32)cc1 (stereo not drawn)	-11	13µM*	1	?
Cc1ccc(C(=O)Nc2nc3ccccc3s2)s1	32	-101%	52*	44%
CC(=O)Nc1ccc(NC2=C(Cl)C(=O)c3ccccc3C2=O)cc1	39	0%	18	18%
Cc1ccc2nc(NC(=O)CSc3[nH]c(=O)ncc3C)sc2c1	16	/	27*	/
SMILES	Shiga toxin inh	Pf growth 48h	CHX counter	Pf growth 96h
Cc1cc(CN2CCN(CC(=O)Nc3cc(C(F)(F)F)ccc3-n3cncn3)CC2)no1	/	10µM*	/	4.1µM*
O=C(Nc1cccc(Cl)c1)c1c(O)c2c(n(Cc3ccco3)c1=O)CCCC2	57	57%	31*	33%
O=C(Nc1ccc(OC(F)F)c(Cl)c1)[C@@H]1CCCN1C(=O)c1cccs1	-2	?	-1	4.1µM*
N/C(=N\OC(=O)CCCOc1ccccc1)c1ccc(Br)cc1	-11	8%	1	?
COc1ccc(/C=N/NC(=O)c2ccoc2C)cc1O	57*	65%	58*	-20%
COc1ccc(/C(C)=N\Nc2nc(-c3ccc(Cl)cc3)cc(C(F)(F)F)n2)cc1OC	-11	10µM*	5	?
CCOC(=O)c1c(C)n(C)c2ccc(OCC(O)CNCCc3ccccc3)cc12 (stereo not drawn)	-7	?	-4	4.7µM*
COc1ccc(OCCSc2nc(N)cc(=O)[nH]2)cc1	2	32%	0	17%
CCOc1cc(/C=N/NC(=O)CN2CCOCC2)ccc1OCc1ccc(Cl)cc1	-5	?	1	13µM*

Compound activity deposited in PubChem BioAssay by National Center for Advancing Translational Sciences (NCATS).
